Bioassay records: PubChem BioAssay, National Center for Advancing Translational Sciences (NCATS)
APE1 inh: inhibitors of human APE1 endonuclease; Potency, µM (top dose mostly 65.8 µM), for the others: at the top dose activity change, negative = inhibition, hits mostly inhibitors; 350,000 compounds, 0.35% hits; P27695; recombinant APE1, TAMRA/BHQ-2 abasic DNA cleavage fluorescence;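 also: plate controls were vehicle for no effect and reference inhibitor for full effect; nearly all actives have a fitted effect of over 55% in size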
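Activity was derived from the fluorescence gain between first and third kinetic reads (60 s intervals, ex 525/em 598 nm) after 50 nM THF-abasic TAMRA/BHQ-2 duplex was added to 0.75 nM APE1 preincubated 15 min with compound.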
BLM inh: Bloom syndrome helicase (human) inhibition; P54132; recombinant BLM DNA unwinding, fluorescence dequenching; Potency, µM (doses to about 56.1 µM), for the others: top-dose activity change, negative = inhibition, actives largely listed as inhibitors; 350,000 compounds, 0.2% hits;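 also: plate controls were vehicle for no effect and no enzyme for full effect; nearly all actives have a fitted effect of over 35% in size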
WRN inhibitor: blocks human WRN helicase; 360,000 compounds, 0.46% hits; Q14191; WRN helicase unwinding, fluorescent forked duplex, kinetic; Potency, µM (highest dose often 114 µM), inactives show at the top dose activity change, negative = inhibition, most hits filed as inhibitors; also: nearly all actives have a fitted effect of over 55% in size
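Kinetic red-fluorescence monitoring (525/598 nm) tracks WRN helicase activity after 100 nM fluorophore-quencher forked duplex and 2 mM ATP are added to 20 nM enzyme pretreated 15 min at room temperature with compound.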
RECQ1 helicase: RECQ1 (human) helicase inhibition | P46063 | RECQ1 DNA unwinding, red fluorescence kinetic read | Potency, µM (series often up to 57.3 µM), for inactives: at the highest dose activity, negative = inhibition, most hits filed as inhibitors | 240,000 compounds, 0.54% hits | AID 2549;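 also: plate controls were vehicle for no effect and no enzyme for full effect; nearly all actives have a fitted effect of over 30% in size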
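RECQ1T1 50 nM; forked duplex (20 bp + 30-nt ss tails) 200 nM, ATP 2 mM final; pH 8.0, 2 mM MgCl2, 2.5 ug/ml poly(dI-dC); 15 min compound preincubation; discontinuous kinetic read over 2 h at RT.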
TR SRC2 fluor cs: Texas Red fluorescence interference in TRb-SRC2 counter-screen; TRb/SRC2 Texas Red total fluorescence interference; Potency, µM (top dose mostly 106 µM), without a hit: at the highest dose fluorescence change, negative = quenching; 280,000 compounds, 0.29% hits; AID 1479; active = well fitted curve in either direction with a large enough effect; inconclusive = small, poorly fitted or top-dose-only effect
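Human TRb ligand-binding domain at 0.6 uM with 20 nM Texas Red SRC2 peptide in Tris buffer containing 1 uM T3 and 5% DMSO, incubated with compound 5 h at ambient temperature. Total fluorescence (555/632 nm) calculated as parallel + 2 × perpendicular.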
TRb-SRC2 inh: inhibitors of human thyroid hormone receptor beta-SRC2 interaction. TRbeta-SRC2 peptide binding, fluorescence polarization; receptor liganded with 1 µM T3. 280,000 compounds, 0.065% hits. AID 1469. Potency, µM (doses to about 106 µM), without a hit: at the top dose activity change, negative = inhibition, hits mostly inhibitors. P10828;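 also: plate controls were bound peptide for no effect and peptide without receptor for full effect; nearly all actives have a fitted effect of over 50% in size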
Target sequence (P10828 whole entry, looked up): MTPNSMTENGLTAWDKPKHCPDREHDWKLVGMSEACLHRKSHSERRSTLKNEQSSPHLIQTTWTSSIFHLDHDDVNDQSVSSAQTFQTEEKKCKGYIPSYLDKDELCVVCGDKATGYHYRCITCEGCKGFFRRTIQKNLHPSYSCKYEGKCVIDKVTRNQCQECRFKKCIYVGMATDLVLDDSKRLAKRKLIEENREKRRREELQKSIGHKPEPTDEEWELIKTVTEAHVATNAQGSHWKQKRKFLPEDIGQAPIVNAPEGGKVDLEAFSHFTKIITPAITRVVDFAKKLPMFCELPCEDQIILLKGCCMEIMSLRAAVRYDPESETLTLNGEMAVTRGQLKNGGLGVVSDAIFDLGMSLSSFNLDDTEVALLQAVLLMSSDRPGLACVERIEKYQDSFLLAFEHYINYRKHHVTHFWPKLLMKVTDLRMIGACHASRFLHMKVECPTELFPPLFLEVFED
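Fluorescence polarization of 20 nM Texas Red SRC2 peptide with 0.6 uM human TRb ligand-binding domain, in Tris buffer with 1uM T3 and 5% DMSO. Incubated 5 hr ambient; normalized to unbound and bound controls.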
Numbers without * were called inactive; i = inactive; ? = inconclusive; . = not tested or not shown; ! = repeats disagree; [ ] = another dose, or the depositor's remark. Sampled rows, rich in hits. Any-hit rate of the full collection: about 0.91%. Unless noted, calls follow the shape of the dose curve; as a rule, active = well fitted curve in the direction sought with a large enough effect; inconclusive = small, poorly fitted or top-dose-only effect, or another doubt; inactive = no such curve, though single readings can be large; an effect the other way counts as inactive or inconclusive. Unless noted, % is scaled to controls: 0 for no effect and ±100 for the full control effect; potency is read from the fitted curve at half-maximal effect.

SMILES	APE1 inh	BLM inh	WRN inhibitor	RECQ1 helicase	TR SRC2 fluor cs	TRb-SRC2 inh
O=C(NCC(c1cccnc1)N1CCN(Cc2ccccc2)CC1)C(=O)Nc1cccc(F)c1 (stereo unspecified)	.	-0.8%	.	.	0.251µM*[quencher]	-13.5%
CCOc1ccc(C2=Cc3cc(OC)c(OC)cc3C(=C(Cl)Cl)O2)cc1	?	-12.8%	.	-12.9%	-19.2%	28.2µM*
COc1ccccc1CNC(=O)C(C)n1ccc2cc(S(=O)(=O)N3CCCC3)ccc21 (stereo unspecified)	.	-4.3%	.	.	-0.1%	-5.0%
CCc1cccc(C)c1NC(=O)c1cn2c3c(ccc(Cl)c3c1=O)OC(C)C2 (stereo unspecified)	.	-15.5%	.	.	100µM*[quencher]	-19.1%
CN(C)CCNC(=O)C(=O)NCC(c1cccnc1)N1CCN(c2ccccc2)CC1 (stereo unspecified)	.	1.9%	.	.	-10.4%	3.4%
O=C(NCC(c1cccnc1)N1CCc2ccccc21)C(=O)Nc1ccccc1F (stereo unspecified)	.	-4.8%	.	.	0.316µM*[quencher]	-15.7%
O=C(NCCCN1CCOCC1)c1cc(-c2ccco2)nc2ccccc12	-10.0%	.	50.1µM*	.	.	.
COc1cc(O)c(CC=C(C)C)c(O)c1C(=O)CCc1ccc(O)cc1	-10.2%	-15.2%	-16.1%	-7.6%	-2.2%	3.6%
CCOc1ccc(C(=O)Nc2ccc3oc(-c4cccnc4)nc3c2)cc1	.	-9.6%	.	.	-1.6%	4.5%
CCCc1cc(=O)[nH]c(SCC(=O)Nc2ccc3c(c2)CCC3)n1	-0.6%	0.0%	-4.8%	-8.4%	2.1%	-3.9%
Cc1cccc(NC(=O)C(Cc2ccccc2)N2Cc3ccccc3C2=O)c1C (stereo unspecified)	.	-8.0%	.	.	0.9%	-5.1%
Cc1ccccc1CNCCCSc1nnnn1-c1ccccc1	.	4.9%	.	.	7.5%	-3.3%
CCOC(=O)c1c(C)oc2nc(C)nc(NCCCN3CCN(c4cccc(C)c4)C(C)C3)c12 (stereo unspecified)	.	-4.1%	.	.	44.7µM*[quencher]	-9.5%
CC(C)(C)c1ccc(C(=O)NCC(c2cccnc2)N2CCc3ccccc3C2)cc1 (stereo unspecified)	.	-3.7%	.	.	11.2µM*[quencher]	2.1%
O=C(CCC(=O)c1cccs1)OCC(=O)N1CCN(C(=O)c2ccco2)CC1	-2.4%	-2.2%	31.6µM*	-14.1%	1.3%	9.8%
CCN(CC)c1ccc(C2C(C(=O)OC)=C(C)NC(C)=C2C(=O)OC)cc1	2.9%	-10.9%	-3.5%	-9.7%	0.7%	2.8%
CC(=O)Nc1ccc(NC(=O)C(c2ccccc2)N2Cc3ccccc3C2=O)cc1 (stereo unspecified)	.	-0.9%	.	.	100µM*[quencher]	-17.0%
CC1(C)CC(=O)C(C(c2ccc(F)cc2)C2C(=O)CC(C)(C)CC2=O)C(=O)C1	11.8%	-7.5%	-5.9%	-5.5%	-2.4%	-2.7%
C=CCNc1oc(-c2cccc(Br)c2)nc1C#N	-1.9%	.	.	.	.	.
COc1cccc(CNC(=O)C2CCN(C(=O)N3CCOc4ccc(Cl)cc43)CC2)c1OC	.	1.9%	.	.	?	-18.8%
O=[N+]([O-])c1ccc2c(c1)CO[C@@]21O[C@H](CCO)C[C@H](O)[C@H]1O	.	.	5.4%	.	.	.
CC(CS(=O)(=O)c1ccc2c(c1)NC(=O)CS2)C(=O)NCc1ccccc1Cl (stereo unspecified)	?	-18.8%	39.8µM*	.	.	.
Cc1ccc2onc(CC(=O)N3CCN(c4cc(Cl)ccc4C)CC3)c2c1	.	-6.1%	.	.	?	-27.4%
CCC(=O)N1CCc2cc(Br)cc(S(=O)(=O)N3CCCC(C(=O)NCc4cccc(OC)c4)C3)c21 (stereo unspecified)	.	-7.4%	.	.	0.0079µM*[quencher]	-10.3%
